This is one part of a sample in which hits are shown more often than they occur.
Vaccinia Venus: vaccinia inhibition (Venus reporter); Vaccinia virus Venus reporter expression, fluorescence; Potency, µM (series often up to 36.5 µM), for the others: at the highest dose activity change, negative = inhibition, hits mostly inhibitors; hit rate 0.46% among 330,000; AID 720580; calls by dose curve; tested in A549 cells; further: potency means the concentration at half of the fitted maximal effect; on the % scale 0 is the no-effect control and ±100 the full control effect; nearly all actives have a fitted effect of over 30% in size
Vaccinia mCherry: inhibitors of vaccinia virus infection (mCherry reporter signal); Vaccinia virus mCherry reporter infection, fluorescence; Potency, µM (series often up to 36.5 µM), without a hit: at the top dose activity change, negative = inhibition, actives largely listed as inhibitors; AID 720579; hit rate 0.63% among 310,000; calls by dose curve; tested in A549 cells; further: potency means the concentration at half of the fitted maximal effect; on the % scale 0 is the no-effect control and ±100 the full control effect; nearly all actives have a fitted effect of over 35% in size
Lassa entry inh: inhibitors of Lassa virus binding or cell entry; Lassa virus pseudotype entry inhibition, cell reporter; Potency, µM (titrated, usually from 37.9 µM), for inactives: top-dose activity change, negative = inhibition, usual class: inhibitors; hit rate 1.2% among 300,000; AID 540256; calls by dose curve; tested in HEK293 cells; further: potency means the concentration at half of the fitted maximal effect; on the % scale 0 is the no-effect control and ±100 the full control effect; nearly all actives have a fitted effect of over 50% in size
Marburg entry inh: blocks Marburg virus binding to or entry into cells; AID 540276; hit rate 1.8% among 300,000; Potency, µM (doses to about 37.8 µM), for inactives: at the top dose activity change, negative = inhibition, actives largely listed as inhibitors; Marburg virus pseudotyped entry inhibition, cell reporter; calls by dose curve; tested in HEK293 cells; further: potency means the concentration at half of the fitted maximal effect; on the % scale 0 is the no-effect control and ±100 the full control effect
Shiga inhibitor: Shiga toxin inhibition; Vero cells, Shiga toxin protein synthesis inhibition reporter; inhibition, % at 38.7 µM; hit rate 9.2% among 290,000; in the data active means inhibition mostly above about 28%, no sharp cut-off; inactive means mostly below about 43%; further: 0% is about no effect
CHX counter: counter-screen hit for Shiga toxin inhibitors, cycloheximide; cell reporter, cycloheximide protein synthesis inhibition counterscreen; max response, %; hit rate 12% among 300,000; AID 2314; in the data active means max response mostly above about 13%, no sharp cut-off; inactive means mostly below about 14%; further: read at 38.3 µM for the half of the compounds with a filed dose; 0% is about no effect
* hit, by the source's call; i = inactive; u = inconclusive; x = not tested or not shown; [ ] = remark or other dose.

SMILES | Vaccinia Venus | Vaccinia mCherry | Lassa entry inh | Marburg entry inh | Shiga inhibitor | CHX counter
COc1ccc(N2CCN(C(=O)c3cn(C)c(=O)c4c3c3ccccc3n4C)CC2)cc1 | x | x | -2% | -7% | 14 | -2
CC(=O)Nc1ccc(CNc2nc(NCc3cccs3)nc3ccsc23)cc1 | -5% | -21% | x | x | x | x
COc1cc(-c2ccc(Cl)cn2)cc2c1OCCN(S(=O)(=O)C[C@]13CC[C@H](CC1=O)C3(C)C)C2 | -8% | -18% | x | x | x | x
Clc1nc2c(-c3ccccc3)nnn2c2ccccc12 | x | x | x | x | 25 | 24*
Cc1ccccc1NC(=O)C(=O)NCCCN1CCOCC1 | 2% | i | 6%[46.1 µM] | -11%[46.1 µM] | -3 | -8
CCOc1ccc(NC(=O)NC2CCCCCCC2)cc1 | -24% | -3% | u | u | 91* | 51*
Cc1onc(-c2ccccc2Cl)c1C(=O)N1CCc2ccccc2C1 | -12% | -23% | 1% | -22% | -5 | -2
Cc1nc2nncn2c(N2CCN(c3ccccc3)CC2)c1C | -21% | -22% | -4%[46.1 µM] | 4%[46.1 µM] | x | x
Cn1c(CN2CCCC2)nc2cc(NC(=O)c3cccs3)ccc21 | -12% | -11% | 7% | u | 65* | 35*
COc1cc(C(N)=O)cc(Br)c1OCc1ccccc1 | -7% | i | -17% | 1% | 2 | -2
O=C(Cc1ccc(Cl)cc1)c1ccc(O)cc1 | x | x | x | x | 110* | 48*
CC(C)=CC(=O)OCC(=O)Nc1ccc(Cl)cc1 | -19% | -19% | -12%[46.1 µM] | u | 41* | 24*
CCCCNC(=O)c1cc(-c2ccc(OC)c(OC)c2)on1 | 9% | -3% | x | x | 31 | 14*
Nc1nc(-c2ccccc2)cn1N | -23% | x | 17% | 18% | 28 | 23
O=C(Nc1nnc(C2CC2)s1)c1cccnc1Oc1ccc(Cl)cc1 | x | x | x | x | 19 | 2
Cc1nc2sc(C(=O)Nc3ccc(F)cc3)c(N)c2c(-c2ccc(Br)cc2)c1C(=O)Nc1ccc(Cl)cc1 | -20% | 3% | 0%[46.1 µM] | u | x | x
O=C(O)c1ccc(/C=C/C(=O)c2ccc3c(c2)OCCCO3)cc1 | u | u | u | u | 92* | 105*
O=C(NCCCN1CCN(c2ccccc2F)CC1)C1COc2ccccc2C1 (configuration not stated) | -15% | -3% | 7%[46.1 µM] | x | x | x
Cc1ccc(Nc2nc3nonc3nc2Nc2cccc(C(F)(F)F)c2)cc1Cl | 3.5µM* | 3.5µM* | u | u | x | x
COc1ccc(Br)cc1CNC(=O)Cn1nc(C)n2c(cc3cc(F)ccc32)c1=O | 3% | -2% | x | 6%[46.1 µM] | x | x
COc1ccccc1CCNC(=O)c1ccc(Br)s1 | x | x | x | x | 63* | 37*
CCc1ncc(CN2CCCC(C(=O)Nc3cccc(-c4cccc(C)c4)c3)C2)cn1 (configuration not stated) | u | u | -16% | u | -17 | -3
C[C@]12c3[nH]c4cc(-c5ccco5)ccc4c3CCN1C(=O)[C@@H](CC(=O)NCC13CC4CC(CC(C4)C1)C3)C[C@@H]2C(=O)N1CCOCC1 | 10µM* | u | x | x | x | x
COc1cccc(CNCC2CCCO2)c1 (configuration not stated) | x | x | x | x | x | -3
Cc1c(C(=O)N2CCC(Cc3ccccc3)CC2)sc2ncnc(NCc3ccccn3)c12 | -16% | -24% | x | x | x | x
SMILES | Vaccinia Venus | Vaccinia mCherry | Lassa entry inh | Marburg entry inh | Shiga inhibitor | CHX counter
CCc1ccc(C(=O)N/N=C/c2ccncc2)s1 | x | x | x | x | 32 | 23*
Cc1cc(-c2nnc(SCC(=O)Nc3ccccc3C(F)(F)F)o2)c(C)n1-c1ccccc1 | u | x | 2% | u | 58 | 40*
O=C1OC(c2ccc(Br)cc2)=N/C1=C\c1ccco1 | -1% | -6% | 19% | 2%[46.1 µM] | -16 | -4
N#C/C(=N\Nc1ccc(Cl)cc1)C(=O)c1ccccc1 | u | -24% | u | 11µM* | 76 | 13
O=C(Nc1cccnc1)c1cc(-c2ccco2)on1 | x | x | 1% | 5% | 22 | 18
Cc1cccc(NC(=O)CSc2nnc(N)s2)c1 | -5% | i | -1%[46.1 µM] | x | x | x
CCOc1ccc(NC(=O)Cn2cc(C(=O)c3ccccc3)c(=O)c3cc4c(cc32)OCCO4)cc1 | -5% | -12% | -10%[46.1 µM] | u | x | x
COc1ccc(N(C)S(=O)(=O)c2cccc(C(=O)Nc3ccc4c(c3)OCCO4)c2)cc1 | -18% | i | u | 10µM* | 19 | 10
c1ccc(-c2noc(-c3ccc4c(c3)OCO4)n2)nc1 | -14% | i | 0.41µM* | u | -12 | -1
Cc1ccc(NC(=O)c2ccc(OCC3CCCO3)cc2)cc1 (configuration not stated) | -9% | i | u | u | 104* | 57*
O=C(C1=C(O)CCCC1)N1CCOCC1 | x | x | x | 20%[46.1 µM] | x | x
CCC(=O)C1CCCN(C(=O)CCc2nnc(C3(c4ccc(Cl)cc4)CCC3)o2)C1 (configuration not stated) | -16% | -2% | u | -8% | 80* | 57*

Screens: PubChem, National Center for Advancing Translational Sciences (NCATS)
